# In PubChem BioAssay (EPA / NIEHS):
# Several values for one entry are separate records, joined by “and”; a condition that tells them apart may be missing. Equal entries are not always repeated. Some structures have more than one record in an assay (separate samples or runs), and their calls can disagree. Activity calls are given as the source filed them. The calls were made as follows: active = hit-call score of the fitted dose curve at least 0.9, where 1 is the maximum; inactive = score below 0.9.
# Assays:
# [1] = APR_HepG2_P-H2AX_72hr: Apredica 72-hour HepG2 Assay for H2AX Phosphorylation (AID 2282916); conditions: imaging, actives raise or lower the signal;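 also: phospho-histone H2A.x immunostain intensity per cell marking DNA damage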
# Method in brief: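 Human hepatoma HepG2 cells are dosed across ten concentrations (0.39 to 200 uM, 0.5% v/v DMSO) and incubated 72 hr. Phospho-histone H2A.x is then detected by antibody staining alongside c-Jun and Hoechst, and quantified by automated fluorescence imaging.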
# [2] = APR_HepG2_MitoMembPot_72hr: Apredica 72-hour HepG2 Assay for Mitochondrial Membrane Potential (AID 2282917); conditions: imaging, actives raise or lower the signal
# Method in brief: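 HepG2 cells exposed 72 h to compounds at 0.39–200 uM (0.5% v/v DMSO, duplicates); MitoTracker Red CMXRos 250 nM loaded 30 min before 3.7% formaldehyde fixation, imaged by HCS fluorescence. Bidirectional fit versus DMSO.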
# [3] = APR_HepG2_MitoticArrest_72hr: Apredica 72-hour HepG2 Assay for Mitotic Arrest (AID 2282918); conditions: high-content imaging, actives raise or lower the signal
# Method in brief: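 Using high-content imaging of fixed HepG2 cells, phospho-histone H3 signal was measured following a 72 hr incubation with ten-point compound dilutions up to 200 uM. DMSO served as the negative control and baseline for bidirectional curve fitting.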
# [4] = APR_HepG2_MicrotubuleCSK_72hr: Apredica 72-hour HepG2 Assay for Microtubule CSK Stabilty (AID 2282919); conditions: HepG2 microtubule cytoskeleton, high-content imaging, actives raise or lower the signal
# Method in brief: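 Ten-point dosing (0.39–200 uM, 0.5% DMSO) of HepG2 for 72 hr, with taxol as the cytoskeletal positive control. The cells were formaldehyde-fixed and then stained with alpha-tubulin/Cy5 and Hoechst. Imaging at 20x used a −2 um Z offset for tubulin.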
# [5] = APR_HepG2_P-H2AX_24hr: Apredica 24-hour HepG2 Assay for H2AX Phosphorylation (AID 2282920); conditions: high-content imaging, actives raise or lower the signal
# Method in brief: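 Human HepG2 liver cells, treated 24 hr with test chemicals (0.39–200 uM, final DMSO 0.5% v/v), are fixed and co-stained for phospho-H2A.x and c-Jun with Hoechst. Imaged intensity is fitted in both directions against DMSO controls.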
# [6] = APR_HepG2_StressKinase_72hr: Apredica 72-hour HepG2 Assay for Stress Kinase (AID 2282921); conditions: HepG2 stress kinase (phospho-c-Jun) imaging, actives raise or lower the signal
# Method in brief: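 After a 72 h compound treatment spanning 0.39 to 200 uM, formaldehyde-fixed cells are labelled for phosphorylated c-Jun and nuclei, imaged by automated fluorescence microscopy, and activity is fitted in both directions relative to DMSO controls.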
# [7] = APR_HepG2_StressKinase_24hr: Apredica 24-hour HepG2 Assay for Stress Kinase (AID 2282922); conditions: HepG2 stress kinase (phospho-c-Jun) imaging, actives raise or lower the signal
# Method in brief: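 After 24 hr compound treatment (up to 200 uM, final DMSO 0.5% v/v), HepG2 cells are fixed and multiplex-labeled; phospho-c-Jun intensity is captured by high-content fluorescence imaging and analyzed relative to DMSO.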
# [8] = APR_HepG2_p53Act_72hr: Apredica 72-hour HepG2 Assay for p53 Activation (AID 2282923); conditions: high-content imaging, actives raise or lower the signal;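 also: average cellular p53 protein immunofluorescence intensity in HepG2 cells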
# Method in brief: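 Imaging-based endpoint: after 72 hr compound exposure (up to 200 uM, 0.5% DMSO), fixed and permeabilized monolayers were labelled with anti-p53 antibody and imaged; signal change in either direction was fitted relative to DMSO controls.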
# [9] = APR_HepG2_MitoMass_72hr: Apredica 72-hour HepG2 Assay for Mitochondrial Mass (AID 2282924); conditions: high-content imaging, actives raise or lower the signal;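 also: MitoTracker Red CMXRos stain intensity per cell imaged as mitochondrial mass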
# Method in brief: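 Steps: treat HepG2 72 hr (0.39–200 uM, duplicate wells); load MitoTracker Red CMXRos, 250 nM, 30 min; fix with 3.7% formaldehyde, permeabilise with 0.5% Triton X-100; capture images, nuclei via Hoechst 33342; fit bidirectionally against DMSO.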
# [10] = APR_HepG2_NuclearSize_72hr: Apredica 72-hour HepG2 Assay for Nuclear Size (AID 2282925); conditions: high-content imaging, actives raise or lower the signal
# Method in brief: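 Compounds (0.39–200 uM, final DMSO 0.5%) were applied to HepG2 for 72 hr. Cells were then formaldehyde-fixed, permeabilized and labelled with Hoechst 33342. Nuclear diameter was quantified from six images per well.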
# [11] = ATG_CRE_CIS: Attagene CIS-FACTORIAL HepG2 Assay for human cAMP Responsive Element (CRE) binding protein 3 (AID 2282926); conditions: HepG2 CRE cis-reporter, Attagene multiplexed mRNA; actives raise or lower the signal
# Method in brief: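 Liver-derived HepG2, transfected with a CRE-containing reporter panel, exposed 24 h; transcript levels sized and quantified by capillary electrophoresis of labelled amplicons; signal changes either way referenced to vehicle.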
# [12] = target: CCAAT/enhancer-binding protein beta (Homo sapiens) (UniProt P17676); assay: ATG_C_EBP_CIS: Attagene CIS-FACTORIAL HepG2 Assay for human CCAAT/Enhancer Binding Protein (C/EBP) beta (AID 2282927); conditions: HepG2 Attagene cis-factorial transcription factor reporter; actives raise or lower the signal
# Method in brief: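 Following a 24 h incubation with test chemical, transfected HepG2 cells yielded RNA whose reporter transcripts were quantified by RT-PCR and fluorescent capillary electrophoresis, with DMSO serving as baseline for bidirectional fitting.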
# [13] = ATG_CMV_CIS: Attagene CIS-FACTORIAL HepG2 Assay for human CMV (Internal Marker) (AID 2282928); conditions: HepG2 CMV promoter reporter, transcription factor profiling; actives raise or lower the signal;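 also: endpoint acts as a background internal control marker rather than a target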
# Method in brief: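 Bidirectional fits against DMSO are applied to reporter mRNA, read by RT-PCR with capillary electrophoresis, from HepG2 cells exposed 24 h. The endpoint serves as an internal CMV background marker within the cis-factorial reporter panel.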
# [14] = ATG_DR4_LXR_CIS: Attagene CIS-FACTORIAL HepG2 Assay for human Liver X Receptor (LXR), DR4 submotif (AID 2282929); conditions: HepG2 Attagene DR4 cis-reporter, mRNA transcription; actives raise or lower the signal
# Method in brief: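 Fluorescence intensity of labelled reporter cDNA fragments, separated by capillary electrophoresis, gives the signal. HepG2 cells bearing cis-regulated reporter constructs were treated 24 h; activity fitted bidirectionally relative to DMSO negative control.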
# [15] = target: Aryl hydrocarbon receptor (Homo sapiens) (UniProt P35869); assay: ATG_Ahr_CIS: Attagene CIS-FACTORIAL HepG2 Assay for human Aryl Hydrocarbon Receptor (Ahr) (AID 2282930); conditions: HepG2 AhR cis-factorial reporter transcription; actives raise or lower the signal
# Method in brief: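 Values derive from bidirectional fitting against DMSO negative control. Underlying signal: cis-element reporter mRNA in transiently transfected HepG2, harvested 24 h post-dose and measured by RT-PCR plus capillary electrophoresis.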
# [16] = ATG_AP_1_CIS: Attagene CIS-FACTORIAL HepG2 Assay for human Activator Protein 1 (AP-1) (AID 2282931); conditions: HepG2 Attagene cis-factorial AP-1 reporter mRNA; actives raise or lower the signal
# Method in brief: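 Multiplexed HepG2 reporter assay, 24 h dosing. mRNA induction detected by RT-PCR plus capillary electrophoresis. Activity fitted in both directions against DMSO.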
# [17] = ATG_AP_2_CIS: Attagene CIS-FACTORIAL HepG2 Assay for human Activator Protein 2 (AP-2) (AID 2282932); conditions: HepG2 AP-2 cis-reporter, Attagene transcription factor profiling; actives raise or lower the signal
# Method in brief: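 Cells (HepG2) transfected with promoter-driven reporter constructs, treated 24 h. Total RNA reverse-transcribed, reporter cDNA PCR-amplified, FAM-labelled by primer extension, digested, resolved by capillary electrophoresis. Activity fitted both directions versus DMSO.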
# [18] = ATG_BRE_CIS: Attagene CIS-FACTORIAL HepG2 Assay for human Bone Morphogenetic Protein (BMP) Response Element (BRE) (AID 2282933); conditions: HepG2 BMP response element reporter, Attagene transcription factor profiling; actives raise or lower the signal
# Method in brief: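 Multiplexed cis-reporter assay, HepG2, 24 h exposure. mRNA from reporter units quantified via RT-PCR/CE; DMSO baseline; bidirectional curve fit.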
# [19] = target: Retinoic acid receptor alpha (Homo sapiens) (UniProt P10276); assay: ATG_DR5_RAR_CIS: Attagene CIS-FACTORIAL HepG2 Assay for human Retinoic Acid Receptor Alpha (RARE), DR5 submotif (AID 2282934); conditions: HepG2 Attagene cis-factorial RARE DR5 reporter, mRNA; actives raise or lower the signal;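 as to AC50: reporter responds to endogenous RAR alpha beta and gamma in HepG2 not RARA alone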
# Method in brief: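 Endpoint fitted in both directions relative to DMSO as negative control. It reflects DR5 cis-element reporter mRNA induction in transiently transfected HepG2 cells, measured 24 h after dosing through RT-PCR and fluorescent capillary electrophoresis.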
# [20] = target: Transcription factor E2F1 (Homo sapiens) (UniProt Q01094); assay: ATG_E2F_CIS: Attagene CIS-FACTORIAL HepG2 Assay for human E2F Transcription Factor 1 (AID 2282935); conditions: HepG2 Attagene cis-reporter, E2F reporter RNA transcripts; actives raise or lower the signal
# Method in brief: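 First, HepG2 cells were transfected with reporter transcription units. Next, they were dosed for 24 h. Then RNA was isolated, converted to cDNA, PCR-amplified, FAM-labeled, HpaI-digested and analyzed by capillary electrophoresis.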
# Aryl hydrocarbon receptor (Homo sapiens), sequence (P35869 whole entry, looked up): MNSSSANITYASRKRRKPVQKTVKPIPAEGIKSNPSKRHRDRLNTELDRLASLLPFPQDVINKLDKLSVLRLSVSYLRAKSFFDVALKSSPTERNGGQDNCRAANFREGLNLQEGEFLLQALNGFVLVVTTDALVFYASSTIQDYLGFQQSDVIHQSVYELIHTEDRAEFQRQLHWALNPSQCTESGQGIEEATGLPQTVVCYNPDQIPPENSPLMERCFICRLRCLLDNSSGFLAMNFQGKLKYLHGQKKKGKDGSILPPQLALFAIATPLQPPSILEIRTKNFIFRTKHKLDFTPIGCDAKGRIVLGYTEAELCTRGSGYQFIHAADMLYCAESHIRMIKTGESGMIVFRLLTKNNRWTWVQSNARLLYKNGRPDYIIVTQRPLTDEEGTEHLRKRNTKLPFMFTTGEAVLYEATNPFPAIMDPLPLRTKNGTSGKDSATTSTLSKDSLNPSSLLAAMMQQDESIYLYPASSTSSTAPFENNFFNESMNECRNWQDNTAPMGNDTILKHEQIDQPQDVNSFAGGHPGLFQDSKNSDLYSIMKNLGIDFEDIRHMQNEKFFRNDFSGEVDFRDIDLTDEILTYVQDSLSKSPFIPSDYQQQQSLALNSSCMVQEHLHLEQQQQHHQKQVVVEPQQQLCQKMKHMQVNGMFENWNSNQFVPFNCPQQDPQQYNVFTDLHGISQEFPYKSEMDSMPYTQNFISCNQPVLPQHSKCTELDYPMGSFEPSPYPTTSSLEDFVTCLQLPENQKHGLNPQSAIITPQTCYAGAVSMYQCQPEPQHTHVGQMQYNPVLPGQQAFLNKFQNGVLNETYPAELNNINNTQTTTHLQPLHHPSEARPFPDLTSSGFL
# Transcription factor E2F1 (Homo sapiens), sequence (Q01094 whole entry, looked up): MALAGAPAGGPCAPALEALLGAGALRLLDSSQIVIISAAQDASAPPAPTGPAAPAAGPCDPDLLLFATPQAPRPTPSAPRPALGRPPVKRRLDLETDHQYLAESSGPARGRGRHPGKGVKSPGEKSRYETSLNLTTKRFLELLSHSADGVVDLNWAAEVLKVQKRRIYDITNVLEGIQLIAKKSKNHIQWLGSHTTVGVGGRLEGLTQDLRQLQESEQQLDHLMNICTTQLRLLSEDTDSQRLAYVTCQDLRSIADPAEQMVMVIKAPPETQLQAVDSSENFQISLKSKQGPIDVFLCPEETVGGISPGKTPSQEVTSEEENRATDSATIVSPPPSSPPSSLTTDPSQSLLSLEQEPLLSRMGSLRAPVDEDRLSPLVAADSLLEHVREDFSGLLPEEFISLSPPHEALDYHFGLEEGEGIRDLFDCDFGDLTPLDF
# Retinoic acid receptor alpha (Homo sapiens), sequence (P10276 whole entry, looked up): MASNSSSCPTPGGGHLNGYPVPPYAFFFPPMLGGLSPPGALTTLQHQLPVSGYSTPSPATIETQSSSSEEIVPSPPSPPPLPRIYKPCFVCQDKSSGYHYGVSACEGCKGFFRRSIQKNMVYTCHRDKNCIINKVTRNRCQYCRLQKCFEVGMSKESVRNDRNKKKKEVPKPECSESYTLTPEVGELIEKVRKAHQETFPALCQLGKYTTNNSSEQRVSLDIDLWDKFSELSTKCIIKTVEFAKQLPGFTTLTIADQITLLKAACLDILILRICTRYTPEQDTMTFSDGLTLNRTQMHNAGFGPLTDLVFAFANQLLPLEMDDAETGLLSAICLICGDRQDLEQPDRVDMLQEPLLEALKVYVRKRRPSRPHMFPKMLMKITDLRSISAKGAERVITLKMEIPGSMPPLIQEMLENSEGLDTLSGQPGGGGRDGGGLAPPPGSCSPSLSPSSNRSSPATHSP
# CCAAT/enhancer-binding protein beta (Homo sapiens), sequence (P17676 whole entry, looked up): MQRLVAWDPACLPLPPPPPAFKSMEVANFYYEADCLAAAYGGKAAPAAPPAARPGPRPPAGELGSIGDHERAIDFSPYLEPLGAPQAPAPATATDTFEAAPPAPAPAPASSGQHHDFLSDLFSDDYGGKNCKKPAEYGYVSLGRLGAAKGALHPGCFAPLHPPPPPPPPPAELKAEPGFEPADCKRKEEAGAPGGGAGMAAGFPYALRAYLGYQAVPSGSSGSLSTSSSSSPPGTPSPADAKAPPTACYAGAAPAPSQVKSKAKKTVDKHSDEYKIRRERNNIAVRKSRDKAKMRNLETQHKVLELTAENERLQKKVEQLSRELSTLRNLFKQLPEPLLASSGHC
structure (smiles),measurement,setting,value
COC(=O)c1ccccc1S(=O)(=O)NC(=O)N(C)c1nc(C)nc(OC)n1,outcome,[1],inactive
same,outcome,[2],inactive
same,outcome,[3],inactive
same,outcome,[4],inactive
same,outcome,[5],inactive
same,outcome,[6],inactive
same,outcome,[7],inactive
same,outcome,[8],inactive
same,outcome,[9],inactive
same,outcome,[10],inactive
same,outcome,[11],inactive
same,outcome,[12],inactive
same,outcome,[13],inactive
same,outcome,[14],inactive
same,outcome,[15],inactive
same,outcome,[16],inactive
same,outcome,[17],inactive
same,outcome,[18],inactive
same,outcome,[19],inactive
same,outcome,[20],inactive
CC(C)OC(=O)Nc1cccc(Cl)c1,outcome,[1],inactive
same,outcome,[2],inactive
same,outcome,[3],inactive
same,outcome,[4],inactive
same,outcome,[5],inactive
same,outcome,[6],inactive
same,outcome,[7],inactive
same,outcome,[8],inactive
same,outcome,[9],inactive
same,outcome,[10],inactive
same,AC50,[11],15.3 µM (active)
same,AC50,[12],22.5 µM (active)
same,AC50,[13],34.1 µM (active)
same,outcome,[14],inactive
same,outcome,[15],inactive
same,outcome,[16],inactive
same,outcome,[17],inactive
same,outcome,[18],inactive
same,outcome,[19],inactive
same,outcome,[20],inactive
ClC1C(Cl)C(Cl)C(Cl)C(Cl)C1Cl (stereo not drawn),outcome,[1],inactive
same,outcome,[2],inactive
same,outcome,[3],inactive
same,outcome,[4],inactive
same,outcome,[5],inactive
same,outcome,[6],inactive
same,outcome,[7],inactive
same,outcome,[8],inactive
same,outcome,[9],inactive
same,outcome,[10],inactive
same,AC50,[11],16 µM (active)
same,outcome,[11],inactive
same,AC50,[12],61.8 µM (active)
same,outcome,[12],inactive
same,AC50,[13],65.5 µM (active)
same,outcome,[13],inactive
same,AC50,[14],116 µM (active) and 21.7 µM (active)
same,outcome,[14],inactive
same,outcome,[15],inactive
same,AC50,[16],47.9 µM (active)
same,outcome,[16],inactive
same,outcome,[17],inactive
same,AC50,[19],11 µM (active) and 5.74 µM (active)
same,outcome,[19],inactive
same,outcome,[20],inactive
OCCOc1ccccc1,outcome,[1],inactive
same,outcome,[2],inactive
same,outcome,[3],inactive
same,outcome,[4],inactive
same,outcome,[5],inactive
same,outcome,[6],inactive
same,outcome,[7],inactive
same,outcome,[8],inactive
same,outcome,[9],inactive
same,outcome,[10],inactive
same,outcome,[11],inactive
same,outcome,[12],inactive
same,outcome,[13],inactive
same,outcome,[14],inactive
same,outcome,[15],inactive
same,outcome,[16],inactive
same,outcome,[17],inactive
same,outcome,[19],inactive
same,outcome,[20],inactive
Cc1cc(C)nc(NC(=O)NS(=O)(=O)c2ccccc2C(=O)OC2COC2)n1,outcome,[1],inactive
same,outcome,[2],inactive
same,outcome,[3],inactive
same,outcome,[4],inactive
same,outcome,[5],inactive
same,outcome,[6],inactive
same,outcome,[7],inactive
same,outcome,[8],inactive
same,outcome,[9],inactive
same,outcome,[10],inactive
same,outcome,[11],inactive
same,outcome,[12],inactive
same,outcome,[13],inactive
same,outcome,[14],inactive
same,outcome,[15],inactive
same,outcome,[16],inactive
same,outcome,[17],inactive
same,outcome,[19],inactive
same,outcome,[20],inactive
